Inconclusive results are not listed. Calls of active or inactive are those of the source. Calls come from the whole dose curve; as a rule, active = well fitted curve in the direction sought with a large enough effect; inconclusive = small, poorly fitted or top-dose-only effect, or another doubt; inactive = no such curve, though single readings can be large; an effect the other way counts as inactive or inconclusive. Starred links: 1 amine or outer side, 2 acyl side, 3 side chain; linkers in the order of their positions; H or OH if unused. Positions of bridges follow the written chain, without caps; N, C: chain ends. Non-standard residues stand in square brackets, D forms with d. Residues, ends and D or L forms follow the SMILES beside them. Chains are numbered I, II in the order given. Actinocin(9to1) = Cc1c2oc3c(C)ccc(C(=O)[*:1])c3nc-2c(C(=O)[*:2])c(N)c1=O; NMeV = CN[CH](C(=O)O)C(C)C; Sar = CNCC(=O)O

A short description of experiment [1]: BET inhibitor-based combinations targeting novel dependencies in MECOM-rearranged (r) AML: OCI-AML3 cell line (AID 2202232). Note: nearly all actives have a fitted effect of over 35% in size. The note with it: Potency: OCI-AML3 viability. In a few lines: (§1)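 500 cells/well; 11-pt dose curve; 48 h, standard incubator; CellTiter-Glo luminescence after 15 min RT; DMSO/empty-well normalization; AUC plus Z-AUC (mean-centered within each line).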

The nature of experiment [2]: BET inhibitor-based combinations targeting novel dependencies in MECOM-rearranged (r) AML: MV-4-11 cell line (AID 2202233). Note: nearly all actives have a fitted effect of over 45% in size. In a few lines:
(§2)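 Cells were plated at 500 per well and exposed to each drug across an 11-point dose range for 48 hr at standard incubator conditions. Viability was read by CellTiter-Glo luminescence, and activity was expressed as AUC and per-cell-line Z-transformed AUC.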

Experiment [3] in a line: BET inhibitor-based combinations targeting novel dependencies in MECOM-rearranged (r) AML: HNT-34 cell line (AID 2202234). Note: nearly all actives have a fitted effect of over 35% in size. A digest of the protocol: as §2
The nature of experiment [4]: BET inhibitor-based combinations targeting novel dependencies in MECOM-rearranged (r) AML: UCSD-AML1 cell line (AID 2202235). Note: nearly all actives have a fitted effect of over 40% in size. In a few lines: as §2
Experiment [5] in a line: BET inhibitor-based combinations targeting novel dependencies in MECOM-rearranged (r) AML: AML-191 cell line (AID 2202236; note: nearly all actives have a fitted effect of over 35% in size). In a few lines:
as §1

Experiment [6] is described as follows: BET inhibitor-based combinations targeting novel dependencies in MECOM-rearranged (r) AML: AML-194 cell line (AID 2202237; note: nearly all actives have a fitted effect of over 40% in size). In a few lines:
as §1
Potency is the fitted concentration of half-maximal effect.

Consider `Cc1c(Cl)cccc1S(=O)(=O)Nc1nc(CCN2CCOCC2=O)cs1`, for which the Potency in experiment [1] was 0.0742 µM (active). The Potency result in experiment [2], in experiment [3] and in experiment [4] was “inactive” in each case.
Consider `C=CC(=O)N1CC/C(=C\c2ccc(F)c([N+](=O)[O-])c2)C(=O)/C(=C/c2ccc(F)c([N+](=O)[O-])c2)C1`, for which the Potency in experiment [1] was 0.0525 µM (active); in experiment [2], 0.059 µM (active); in experiment [3], 0.186 µM (active); in experiment [4] it was 0.166 µM (active); in experiment [5], 0.209 µM (active); in experiment [6], 0.372 µM (active).
Turning to `CCOC(=O)c1c(CSc2ccccc2)n(C)c2cc(Br)c(O)c(CN(C)C)c12`, the Potency is 11.8 µM (active) in experiment [1], 18.6 µM (active) in experiment [2] and 11.8 µM (active) in experiment [3].
Turning to `CNc1nc(-c2ccc3c(N)n[nH]c3c2)cc(N2C[C@@H](C(=O)NC3CCCCC3)CC[C@H]2C)n1`, the Potency in experiment [1] is 5.9 µM (active); in experiment [2], 14.8 µM (active); in experiment [3], 13.2 µM (active); in experiment [4], 0.742 µM (active); in experiment [5] it was 23.5 µM (active).
Turning to `CC(=O)N1CCC(Nc2cc(C(=O)NC[C@H](O)CN3CCc4ccccc4C3)ncn2)CC1`, the Potency was 0.0042 µM (active) in experiment [1] and 0.0417 µM (active) in experiment [2]. In addition, the Potency entry in experiment [3], in experiment [4] and in experiment [6] was “inactive” in each case.
On to `C[C@@]12C(=O)OC(=O)[C@]1(C)[C@H]1CC[C@@H]2O1`, for which the Potency in experiment [1] is 3.72 µM (active); in experiment [2] it was 3.32 µM (active); in experiment [3], 2.95 µM (active); in experiment [4] it was 7.42 µM (active); in experiment [5], 2.95 µM (active); in experiment [6], 2.63 µM (active).
`CC1(C)O[C@@H]2C[C@H]3[C@@H]4C[C@H](F)C5=CC(=O)C=C[C@]5(C)[C@H]4[C@@H](O)C[C@]3(C)[C@]2(C(=O)CO)O1`: the Potency result in experiment [1], in experiment [2], in experiment [3], in experiment [4] and in experiment [6] was “inactive” throughout.
For `C=C1CCC2[C@](C)(CO)C(O)CC[C@]2(C)C1C/C=C1/C(=O)OCC1O` (some centres not stated), the Potency is 7.42 µM (active) in experiment [1]; 3.32 µM (active) in experiment [2]; 5.9 µM (active) in experiment [3]; 11.8 µM (active) in experiment [4]; 7.42 µM (active) in experiment [5]; 9.34 µM (active) in experiment [6].
For `Nc1n[n+]([O-])c2ccccc2[n+]1[O-]`, the Potency in experiment [1] is 18.6 µM (active); in experiment [2], 13.2 µM (active); in experiment [3] it was 16.6 µM (active); in experiment [5], 18.6 µM (active). In addition, the Potency entry in experiment [4] was “inactive”.
In the case of `Cc1c2oc3c(C)ccc(C(=O)NC4C(=O)NC(C(C)C)C(=O)N5CCCC5C(=O)N(C)CC(=O)N(C)C(C(C)C)C(=O)OC4C)c3nc-2c(C(=O)NC2C(=O)NC(C(C)C)C(=O)N3CCCC3C(=O)N(C)CC(=O)N(C)C(C(C)C)C(=O)OC2C)c(N)c1=O` (configuration not stated) (I: TVP[Sar][NMeV] / II: TVP[Sar][NMeV]; ester I:1-I:C, II:1-II:C; linker I:N-II:N via Actinocin(9to1); configuration not given here), the Potency was 0.0032 µM (active) in experiment [1]; 0.0014 µM (active) in experiment [2]; 0.0057 µM (active) in experiment [3]; 0.0032 µM (active) in experiment [4]; 0.0102 µM (active) in experiment [5]; 0.0115 µM (active) in experiment [6].
Take `Cc1cc2cc(Oc3ccnc(Nc4cccc(CS(=O)(=O)NCCN(C)C)c4)n3)ccc2[nH]1`: the Potency in experiment [1] was 20.9 µM (active); in experiment [2], 3.32 µM (active); in experiment [3], 13.2 µM (active); in experiment [4] it was 16.6 µM (active); in experiment [5] it was 18.6 µM (active).
For `CC(C)(O)C1CCC(Nc2ccc3ncc(-c4cccc(C(F)(F)F)c4)n3n2)CC1` (configuration not stated) the same measures were 11.8 µM (active), 3.32 µM (active), 6.61 µM (active), 6.61 µM (active) and 5.9 µM (active).
For `Cc1cc(OCCCc2c3n(c4c(-c5c(C)nn(C)c5C)c(Cl)ccc24)[C@H](C)CN(c2cn(C)c4ccc(C(=O)O)cc24)C3=O)cc(C)c1Cl`, the Potency in experiment [1] is 2.63 µM (active); in experiment [2], 0.468 µM (active); in experiment [3] it was 2.95 µM (active); in experiment [4], 20.9 µM (active); in experiment [5] it was 20.9 µM (active); in experiment [6] it was 14.8 µM (active).
Regarding `CCNC(=O)Nc1ccc(-c2nc3c(c(N4CCOC[C@@H]4C)n2)CCN(C2COC2)C3)cc1`, the Potency was 1.48 µM (active) in experiment [1], 1.32 µM (active) in experiment [2] and 1.05 µM (active) in experiment [3].
For `CCN1C(=O)N2Cc3cc(OC)cc(OC)c3[C@@H](C)C=C2C12CCN(Cc1cc(C)cc(C)c1)CC2`, the Potency in experiment [2] is 29.5 µM (active); in experiment [3] it was 23.5 µM (active).
As to `COC1=C(OC)C(=O)C(CCCCCCCCCCO)=C(C)C1=O`, the Potency was 16.6 µM (active) in experiment [1] and 18.6 µM (active) in experiment [5].
As to `CO[C@H]1/C=C/O[C@@]2(C)Oc3c(C)c(O)c4c(O)c(c(/C=N\N5CCN(C6CCCC6)CC5)c(O)c4c3C2=O)NC(=O)/C(C)=C\C=C\[C@H](C)[C@H](O)[C@@H](C)[C@@H](O)[C@@H](C)[C@H](OC(C)=O)[C@@H]1C`, the Potency in experiment [2] is 23.5 µM (active).
On the same count and under the same terms, for `Cc1cccc(/C=N/Nc2cc(N3CCOCC3)nc(OCCc3ccccn3)n2)c1` the value was 7.42 µM (active).
`Cc1ccc(NC(=O)c2cccc(C(C)(C)C#N)c2)cc1Nc1ccc2ncn(C)c(=O)c2c1`: the Potency in experiment [1] was 0.0742 µM (active); in experiment [3], 0.662 µM (active).
With `CC/C(=C(/c1ccc(O)cc1)c1ccc(OCCNC)cc1)c1ccccc1`, the Potency in experiment [1] is 14.8 µM (active); in experiment [3], 23.5 µM (active); in experiment [4], 9.34 µM (active); in experiment [5] it was 13.2 µM (active); in experiment [6] it was 13.2 µM (active).
For `CN(C)c1cc(NC(=O)CNC(C)(C)C)c(O)c2c1C[C@H]1C[C@H]3[C@H](N(C)C)C(=O)C(C(N)=O)=C(O)[C@]3(O)C(=O)C1=C2O`, the Potency entry in experiment [1], in experiment [3], in experiment [5] and in experiment [6] was “inactive” in each case. The Potency in experiment [4] was 4.68 µM (active).
As to `COC(=O)C1=C(C)NC(c2ncc(F)cc2F)=N[C@@H]1c1ccc(F)cc1Cl`, the Potency entry in experiment [1], in experiment [4], in experiment [5] and in experiment [6] was “inactive” in each case.

(Values after PubChem BioAssay (NCATS).)
